# Measurements taken from PubChem BioAssay AID1347165 (National Center for Advancing Translational Sciences (NCATS), 2019).
# The campaign covered roughly 220,000 compounds. About 5,700 (2.6%) were called active. Another 18% or so got no clear call; they are omitted. What follows is part of a selection rich in actives, with near analogues and random picks from the rest. A number with no mark means an inactive call. Calls come from the whole dose curve; as a rule, active = well fitted inhibition curve with a large enough effect; inconclusive = small, poorly fitted or top-dose-only effect; inactive = no such curve, though single readings can be large or run the other way.
# Biological target: Lysine-specific demethylase 5B (Homo sapiens) (UniProt Q9UGL1)
# Sequence (Q9UGL1 whole entry, looked up): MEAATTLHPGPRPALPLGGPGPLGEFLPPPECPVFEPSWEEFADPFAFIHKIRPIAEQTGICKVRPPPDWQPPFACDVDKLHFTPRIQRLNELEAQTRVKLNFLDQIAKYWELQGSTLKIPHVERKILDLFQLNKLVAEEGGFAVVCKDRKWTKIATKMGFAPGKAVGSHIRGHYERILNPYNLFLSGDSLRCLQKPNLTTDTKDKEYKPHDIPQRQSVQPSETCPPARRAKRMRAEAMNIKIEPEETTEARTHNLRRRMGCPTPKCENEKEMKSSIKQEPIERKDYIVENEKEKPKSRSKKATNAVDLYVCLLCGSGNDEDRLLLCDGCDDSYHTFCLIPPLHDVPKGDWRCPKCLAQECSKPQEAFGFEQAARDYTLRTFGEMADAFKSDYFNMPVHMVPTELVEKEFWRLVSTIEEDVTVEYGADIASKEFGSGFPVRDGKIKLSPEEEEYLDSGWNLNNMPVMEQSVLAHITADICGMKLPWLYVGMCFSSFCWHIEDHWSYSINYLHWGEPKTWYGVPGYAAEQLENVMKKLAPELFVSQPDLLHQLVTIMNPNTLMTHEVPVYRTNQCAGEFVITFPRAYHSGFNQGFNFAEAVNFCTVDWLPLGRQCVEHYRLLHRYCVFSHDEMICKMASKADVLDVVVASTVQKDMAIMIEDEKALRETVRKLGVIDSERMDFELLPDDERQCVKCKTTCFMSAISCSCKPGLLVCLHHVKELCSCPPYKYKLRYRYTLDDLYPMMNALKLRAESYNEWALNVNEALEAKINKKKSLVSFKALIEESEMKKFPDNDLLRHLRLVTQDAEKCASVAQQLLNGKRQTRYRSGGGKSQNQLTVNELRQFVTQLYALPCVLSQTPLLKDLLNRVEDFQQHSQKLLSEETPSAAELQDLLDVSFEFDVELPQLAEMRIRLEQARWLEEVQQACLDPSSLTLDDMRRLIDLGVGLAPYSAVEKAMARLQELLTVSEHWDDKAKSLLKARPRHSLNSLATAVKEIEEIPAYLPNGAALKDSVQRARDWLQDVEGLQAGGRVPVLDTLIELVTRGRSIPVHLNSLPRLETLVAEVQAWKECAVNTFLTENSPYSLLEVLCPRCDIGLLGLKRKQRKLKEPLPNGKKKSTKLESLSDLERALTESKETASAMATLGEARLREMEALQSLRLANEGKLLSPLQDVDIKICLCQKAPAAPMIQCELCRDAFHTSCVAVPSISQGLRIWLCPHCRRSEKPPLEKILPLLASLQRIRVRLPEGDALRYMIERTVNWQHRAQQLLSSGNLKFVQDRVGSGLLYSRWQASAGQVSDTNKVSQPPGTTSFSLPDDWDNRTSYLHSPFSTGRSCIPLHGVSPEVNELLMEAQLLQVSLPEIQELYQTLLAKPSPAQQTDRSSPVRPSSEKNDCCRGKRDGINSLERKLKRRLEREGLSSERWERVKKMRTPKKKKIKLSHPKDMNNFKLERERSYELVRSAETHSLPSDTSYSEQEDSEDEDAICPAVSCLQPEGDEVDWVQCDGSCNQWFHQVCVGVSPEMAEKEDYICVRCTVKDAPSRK
# Assay: Primary screen for KDM5B Histone Demethylases FDH-coupled qHTS; note: nearly all actives have a fitted effect of over 70% in size; for activity change, negative = inhibition: 0% is about no effect
# Conditions: FDH-coupled NADH fluorescence (FDH is formaldehyde dehydrogenase); series mostly up to 57.7 µM; activity change, negative = inhibition: at the top concentration
# From the text: Assay Submitter (PI): Qin Yan, Ph.D. (Yale University) and Xiaodong Cheng, Ph.D. (MD Anderson) This project was funded as part of the NCI NEXT Program and Chemical Biology Consortium (CBC) The histone demethylases, KDM5A and KDM5B catalyze the demethylation of lysine 4 on histone H3 (H3K4me3/2). They are overexpressed in a variety of cancers and have been implicated in cancer cell growth, metastasis, drug resistance, and tumor growth. KDM5A is amplified and overexpressed in breast and gastric cancer; and is translocated in leukemia. While KDM5B is highly expressed in human mammary tumors and breast cancer cell lines, but not in normal adult breast tissue. Moreover, knockdown of KDM5B leads to upregulation of tumor suppressor genes, including BRCA1. The goal of this project is to employ qHTS to identify selective small molecule inhibitors of KDM5A/B demethylase activity to better understand the role of KDM5 in cancer and to develop novel therapies. We employed an FDH-coupled assay previously reported by Sakurai et al. to monitor in vitro KDM5 demethylase activity. Compounds showing dose response inhibition are re-acquired, validated, and tested for non-specific interference with the formaldehyde dehydrogenase (FDH) counterscreen. True inhibitors are validated using an AlphaLisa secondary screen, which employs an H3K4(me2-1)-specific antibody to monitor demethylation of a biotin-tagged H3K4(me3) peptide substrate. Inhibitors are profiled against KDM4A and KDM6A AlphaLisa counterscreens to determine level of demethylase specificity; and against the TruHits counterscreen to eliminate non-specific inhibitory activity on the AlphaLISA detection method. Selective inhibitors identified from the primary and secondary screening are tested in cells using immunofluorescence to monitor global H3K4 tri-methylation as a measure of KDM5A/B inhibition. Early Translation Branch (ETB) National Center for Advancing Translational Sciences (NCATS), Rockville, MD National Institute of Health (NIH), Bethesda, Maryland [1] Sakurai, M et al. A miniaturized screen for inhibitors of Jumonji histone demethylases. Mol Biosyst. 2010 Feb;6(2):357-64. doi: 10.1039/b912993f. Epub 2009 Oct 8.
# Materials: 1536-well Black, solid bottom, medium binding assay plate is purchased from Greiner Bio-one. The enzymes (KDM5B) and substrate (H3K4me3/2) are provided by the principal investigators. The buffer for this assay is composed of 50mM HEPES at pH 7.5 with 0.01% Tween-20. FDH coupled Demethylase qHTS protocol: Three microliter enzyme mix (buffer + 200nM KDM5BDeltaAP final concentration) is dispensed into the assay plate using the BioRAPTR Flying Reagent Dispenser (FRD; […]). Compound (at various final concentration) and control solution is pin transferred to the assay plate using the Kalypsys 1536-pin tool apparatus. The assay plate is incubated for 10 min at room temperature followed by addition of 1uL substrate mix (buffer + 100uM ascorbic acid, 50uM ferrous ammonium sulfate, 12.5uM H3K4Me3, 25uM a-ketoglutarate, 0.25 mM NAD+, 0.25 U/mL formaldehyde dehydrogenase using the FRD yielding a total reaction volume of 4 uL. Initial fluorescence (Read1) is detected using the PerkinElmer ViewLux plate reader equipped with 340 nm excitation and 450 nm emission filters. The final fluorescence (Read2) signal is obtained after 30 min of room temperature incubation. Delta RFU is calculated (Read2 - Read1) and is used to generated dose response curves.
# Potency is the fitted concentration of half-maximal effect.
SMILES,Potency,"activity change, negative = inhibition"
CN1[C@@H](CCC(=O)N2CCN(c3ccccn3)CC2)CNC(=O)[C@@H]2[C@H]1CCN2Cc1csnn1,28.2 µM (active),–
O=C(CCNc1c(-c2ccc(F)cc2)nc2cnccn12)Nc1ccc2c(c1)OCO2,25.1 µM (active),–
CCOc1ccc(C2C(C#N)=C(N)N(N(C)C)C3=C2C(=O)CCC3)cc1 (stereo not drawn),–,8.03%
CCCc1nc(SCC(=O)N2CCCC2)c2c(=O)n(C)c(=O)n(C)c2n1,–,37.7%
O=C(c1ccccc1F)N1CCC2(CC1)C(=O)Nc1ccccc12,–,-1.94% [at 149 µM]
O=C(Nc1ccccc1)N1CCc2nc(-c3ccccc3)nc(-c3ccc(Cl)cc3)c2C1,–,4.08%
COc1ccccc1Cc1nnc(NC(=O)c2cccc(NC(=O)c3ccccc3)c2)s1,–,-7.98%
Cc1cn2nc(C(=O)NCc3cccs3)cc2c(N2CCCC2)n1,–,-2110%
COc1ccc(-n2nc(-c3ccccc3)n(CC(=O)N(C)CC(C)C)c2=O)cc1,31.6 µM (active),–
Cc1cccc(C(C)C)c1NC(=O)CSc1nnc(-c2cc(-c3ccccc3)n[nH]2)n1N,–,21.3%
Cc1ccc(C)n1-c1nnc(N2CCC(C(=O)NCc3ccccc3Cl)CC2)s1,–,-21.5%
C=CCNC(=O)C(NC(=O)c1cccc(OC)c1)C1CCN(C(=O)c2ccccc2F)CC1 (stereo not drawn),31.6 µM (active),–
O=[N+]([O-])c1cccc(-c2noc([C@@H]3C[C@@H](O)CN3Cc3cccc(OC(F)(F)F)c3)n2)c1,–,-27%
O=C(NCc1ccccn1)C1c2ccccc2C(=O)N(C2CCCC2)C12CCCC2 (stereo not drawn),–,22.4%
O=C(CSc1ncnc2sc3c(c12)CCCC3)Nc1ccc(F)cc1,–,8.22%
OCC#Cc1csc(CN2CCCC3(CCNCC3)CC2)c1,–,10.2%
O=C(NC1C[C@H]2CC[C@@H](C1)N2S(=O)(=O)c1ccc2c(c1)OCCO2)c1ccc(F)cc1 (stereo partly drawn),–,3.96%
O=C(c1ccc(-c2ccc(N3CCCCC3)nc2)cc1)N1CCOCC1,28.2 µM (active),–
CC1CCCN(CC(=O)Nc2oc3ccccc3c(=O)c2-c2ccc(F)cc2)C1 (stereo not drawn),–,-1.49%
Cc1ccc(Nc2nnc(-c3ccc(C)c(S(N)(=O)=O)c3)c3ccccc23)c(C)c1,–,-1.74%
CCC(C(=O)Nc1ccc(F)cc1F)n1nc(-c2ccc(C)cc2)ccc1=O (stereo not drawn),–,3.04%

SMILES,Potency,"activity change, negative = inhibition"
COc1ccc(C(=O)OCC(=O)NCCCc2ccccc2)cc1OC,–,31.7%
Cc1ccc(CNC(=O)[C@H](C)NC(=O)[C@@H]2Cc3ccccc3CN2)cc1,–,5.1%
FC(F)(F)c1ccc(CCNC(=S)NC2CC2)cc1,–,12.5%
CC(C)CNC(=O)N1C[C@@H](Oc2cccnc2)C[C@H]1C(=O)N1CCOCC1,–,-18.3%
COc1ccc2cc(C(=O)NCC3CCCO3)[nH]c2c1 (stereo not drawn),–,-50.3%
CCc1noc(-c2cccn3c(CNC(=O)C(CC)c4ccccc4)nnc23)n1 (stereo not drawn),28.2 µM (active),–
Fc1ccc(Cc2nc3nccc(-c4cc5ccccc5o4)n3n2)cc1,–,-345%
COC(=O)[C@@H](NC(=O)Nc1cc(-c2n[nH]c(=O)c3ccccc23)ccc1C)C(C)C,–,-3.59%
Cc1ccc(C)c(-c2cc3c(=O)n(CCNC(=O)c4ccncc4)ccn3n2)c1,–,-19%
O=C(COC(=O)CCc1c[nH]c2ccccc12)NC1CC1,–,0.514%
Cc1cc(C)c(NC(=O)CN(C)Cc2coc(-c3ccccc3)n2)c(C)c1,–,1.75%
Cc1cccc(C(=O)N2CCCC(C(=O)N3CCN(c4ccccn4)CC3)CCNC(=O)CC2)c1 (stereo not drawn),15.8 µM (active),–
COc1ccccc1-c1[nH]nc2ncc(-c3cccc(CO)c3)nc12,39.8 µM (active),–
CC[C@H](C)NC(=O)c1ccc2nc(-c3ccc(C)cc3)cc(OC)c2c1,–,-11.5%
N#CCc1ccc(OCC(O)Cn2cnc3ccc(Cl)cc3c2=O)cc1 (stereo not drawn),–,4.38%
Cc1cc(NC(=O)CCSc2nnc3c(Cl)cc(C(F)(F)F)cn23)no1,–,-3.18%
N#CC1(NC(=O)COC(=O)CCN=C2NS(=O)(=O)c3ccccc32)CCCCC1,–,6.37%
O=C(NC1CCCN(c2cc(-c3ccc(Cl)cc3)[nH]n2)C1)c1ccncc1 (stereo not drawn),–,-2.2%
COc1ccccc1C(=O)N1CCCN(c2nnc3ccccn23)CC1,31.6 µM (active),–
Cn1cc(-c2ccccc2)cc1C(=O)NCc1ccc(N2CCOCC2)cc1,–,-31.6%
CCOC(=O)C(=O)Nc1ccc(C(=O)OC)cc1,–,23.4%

SMILES,Potency,"activity change, negative = inhibition"
CCc1ccc(N/C(N)=N/c2nc(C)cc(C)n2)cc1,–,16.5%
O=C(Nc1ccc(Cl)cc1)c1nc2c(o1)CCN(Cc1ccsc1)CC2,31.6 µM (active),–
O=C(CN1CCN(Cc2ccc(Cl)cc2)C1=O)NCc1ccc(F)cc1,–,-11.5%
CCNC(=O)NC(=O)C(C)OC(=O)c1ccc(C(=O)OC)cc1 (stereo not drawn),–,8.54%
O=C(CN1CCN(c2ccccc2)CC1)Nc1ccc(F)cc1,–,9.95%
Cn1ccc2cc(S(=O)(=O)N3CCC(C(=O)NCCN4CCCC4)CC3)ccc21,–,-8.91%
CSc1ccc(-c2ccc(C=O)cc2)cc1,10 µM (active),–
O=C(Nc1cc(F)ccc1F)N1CCC2(CC1)Oc1ccccc1C(=O)N2Cc1ccccc1F,–,-2.84%
COc1cc(C(=O)OC2CCCCC2=O)ccc1OCc1ccccc1Cl (stereo not drawn),–,-12.3%
CCOC(=O)CN(CCOC)C(=O)CCCc1ccccc1,–,15%
CC(C)NC(=O)NCC1Cn2cccc2C(=O)N1Cc1ccccc1 (stereo not drawn),–,-21.5%
O=C(c1ccc2[nH]ccc2c1)N1CCN(S(=O)(=O)c2cccc3nonc23)CC1,–,-8.8%
CCOc1ccc(/C=C2/Cc3c(O)cccc3C2=O)cc1,–,11.1%
O=C(/C=C/c1ccccc1)Nc1cccc2c1CCCC2,–,24.1%
COc1ccc(C(=O)N[C@H]2C[C@@H](c3nc(-c4ccc(OC)cc4)no3)N(C)C2)cc1,–,-9.77% [at 86.2 µM]
CC(=O)N1CCN(c2cc(-c3noc([C@@H]4CCCN4Cc4ccccc4)n3)ccn2)CC1,35.5 µM (active),–
Cc1ccc(-c2noc(Cn3cnc(C#N)n3)n2)cc1,–,7.52%
CN(c1ccccc1)c1cc(=O)c2ccnc(-c3ccc(CO)cc3)c2o1,–,-32.9% [at 86.2 µM]
CC(C)NC(=O)C1(CCO)CC12CCOCC2 (stereo not drawn),–,-10.3%
CC(C)Nc1ncc(C(=O)NC2CCCN(CCc3ccccc3)C2)cn1 (stereo not drawn),25.1 µM (active),–
Cc1ccc2cc(C(=O)NCc3ccc(N4CCCC4)nc3)c(C)nc2c1,–,-7.88%
